Reference: PubChem BioAssay (NCATS)
Inconclusive results are not listed. Where a call stands in place of a potency, no number is given. Active and inactive are the calls of the source. Unless noted, calls follow the shape of the dose curve; as a rule, active = well fitted curve in the direction sought with a large enough effect; inconclusive = small, poorly fitted or top-dose-only effect, or another doubt; inactive = no such curve, though single readings can be large; an effect the other way counts as inactive or inconclusive.

What was measured:
[1] = molecular target: Ubiquitin carboxyl-terminal hydrolase 1 (Homo sapiens) (UniProt O94782); assay: Inhibitors of USP1/UAF1: Pilot qHTS (AID 504865);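 also: rhodamine fluorescence freed from ubiquitin-rhodamine substrate followed over time; top concentration of the series differs between compounds; nearly all actives have a fitted effect of over 35% in size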
Ubiquitin carboxyl-terminal hydrolase 1 (Homo sapiens), sequence (O94782 whole entry, looked up): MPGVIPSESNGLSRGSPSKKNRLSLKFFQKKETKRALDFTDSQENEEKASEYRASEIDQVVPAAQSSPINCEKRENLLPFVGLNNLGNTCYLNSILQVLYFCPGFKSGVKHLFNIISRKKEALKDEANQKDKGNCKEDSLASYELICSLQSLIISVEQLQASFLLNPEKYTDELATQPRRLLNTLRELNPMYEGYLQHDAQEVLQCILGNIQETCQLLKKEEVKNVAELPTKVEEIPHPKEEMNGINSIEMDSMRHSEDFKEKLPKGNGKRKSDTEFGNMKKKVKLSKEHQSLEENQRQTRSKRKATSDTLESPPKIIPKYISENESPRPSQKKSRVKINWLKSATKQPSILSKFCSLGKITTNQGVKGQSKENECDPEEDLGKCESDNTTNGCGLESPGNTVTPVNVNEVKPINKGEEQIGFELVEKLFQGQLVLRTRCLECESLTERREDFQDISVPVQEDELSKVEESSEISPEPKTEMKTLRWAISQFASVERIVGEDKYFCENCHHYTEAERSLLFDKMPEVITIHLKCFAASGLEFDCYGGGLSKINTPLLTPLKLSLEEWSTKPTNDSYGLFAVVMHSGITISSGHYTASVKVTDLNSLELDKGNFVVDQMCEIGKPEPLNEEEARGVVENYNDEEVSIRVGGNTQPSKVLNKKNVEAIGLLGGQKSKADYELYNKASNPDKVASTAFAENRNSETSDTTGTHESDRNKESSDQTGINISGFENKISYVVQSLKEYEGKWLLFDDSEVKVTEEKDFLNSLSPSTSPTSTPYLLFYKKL
Procedure, shortened: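 Deubiquitinase activity followed as kinetic rhodamine fluorescence release from 150 nM Ub-Rho. 1 nM USP1/UAF1 with compound, after 15 min room-temperature preincubation, in HEPES pH 7.8 buffer containing TCEP, EDTA, BSA and Tween-20.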

[2] = molecular target: Luciferin 4-monooxygenase (Photinus pyralis) (UniProt P08659); assay: Biochemical firefly luciferase enzyme assay for NPC (AID 624030);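 also: purified P. pyralis luciferase at 10 nM with luciferin and ATP substrate; nearly all actives have a fitted effect of over 70% in size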
Luciferin 4-monooxygenase (Photinus pyralis), sequence (P08659 whole entry, looked up): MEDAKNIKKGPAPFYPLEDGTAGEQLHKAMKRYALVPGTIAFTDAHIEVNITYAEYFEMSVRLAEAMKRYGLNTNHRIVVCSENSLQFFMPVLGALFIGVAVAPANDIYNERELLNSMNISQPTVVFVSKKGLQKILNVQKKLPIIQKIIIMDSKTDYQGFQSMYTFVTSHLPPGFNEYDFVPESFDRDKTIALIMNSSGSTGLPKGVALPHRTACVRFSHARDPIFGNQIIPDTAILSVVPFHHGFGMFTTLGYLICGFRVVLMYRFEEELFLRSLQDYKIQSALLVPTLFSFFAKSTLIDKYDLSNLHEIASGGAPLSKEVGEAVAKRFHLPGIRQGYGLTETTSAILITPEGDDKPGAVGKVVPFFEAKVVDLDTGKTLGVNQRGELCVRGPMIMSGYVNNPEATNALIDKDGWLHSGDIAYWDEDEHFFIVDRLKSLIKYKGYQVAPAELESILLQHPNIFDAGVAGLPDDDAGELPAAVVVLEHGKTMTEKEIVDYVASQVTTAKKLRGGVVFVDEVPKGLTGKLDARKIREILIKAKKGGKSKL
Procedure, shortened: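 Purified P. pyralis luciferase at 10 nM in 50 mM Tris Acetate (final), luminescence read within 5 minutes of enzyme addition to compounds. Activity normalised to PTC124 versus DMSO; concentration-response curves classed by r2, magnitude and activity.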

[3] = S16 Schwann cell viability assay (CellTiter-Glo assay) (AID 624031);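 also: cellular ATP luminescence as a viability measure; nearly all actives have a fitted effect of over 70% in size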
Procedure, shortened: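 Native S16 Schwann cells (rat), serum-containing medium, overnight attachment then 24 h drug exposure at 37 °C/5% CO2. CellTiter-Glo ATP signal; normalized to cell-free and vehicle wells.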

[4] = S16 Schwann cell PMP22 intronic element firefly luciferase assay (AID 624032); also: nearly all actives have a fitted effect of over 30% in size
Procedure, shortened: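 Rat S16 Schwann cells stably carrying firefly luciferase driven by a PMP22 intronic element, in 10% FBS, treated 24 h at 37 C. ONE-Glo luminescence normalized to PTC124 control and DMSO (0%); curves classed by r2, magnitude and activity.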

[5] = S16 Schwann cell PMP22 intronic element beta-lactamase assay (AID 624044; calls by dose curve; also: nearly all actives have a fitted effect of over 15% in size)
Procedure, shortened: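 Beta-lactamase reporter under a PMP22 intronic regulatory element in stable S16 rat Schwann cells; 24 h compound exposure. 460 nm blue signal normalized between DMSO (0%) and potassium clavulanate, with 535 nm FRET tracking viability; curves classed by r2 and response.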

[6] = tested on: 3D7; assay: qHTS profiling for inhibitors of Plasmodium falciparum proliferation (AID 504749); also: nearly all actives have a fitted effect of over 60% in size; also: potency is read from the fitted curve at half-maximal effect; conditions: P. falciparum in erythrocytes, SYBR Green DNA, 72 h; series mostly up to 28.7 µM
Procedure, shortened: (§1)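 Each compound contacts P. falciparum-infected red blood cells for 72 h at 37 C; lysis buffer (Tris, EDTA, saponin, Triton X, SYBR Green I) is added and fluorescence measured next morning; values normalized to controls.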

[7] = tested on: 7G8; assay: as above; conditions: P. falciparum in erythrocytes, SYBR Green DNA, 72 h; series mostly up to 28.7 µM
Procedure, shortened: as §1

[8] = tested on: AA1029; assay: as above; conditions: P. falciparum in erythrocytes, SYBR Green DNA, 72 h; series mostly up to 28.7 µM
Procedure, shortened: as §1

[9] = tested on: CP192; assay: as above; conditions: P. falciparum in erythrocytes, SYBR Green DNA, 72 h; series mostly up to 28.7 µM
Procedure, shortened: as §1

[10] = tested on: CP194; assay: as above; conditions: P. falciparum in erythrocytes, SYBR Green DNA, 72 h; series mostly up to 28.7 µM
Procedure, shortened: as §1

[11] = tested on: CP203; assay: as above; conditions: P. falciparum in erythrocytes, SYBR Green DNA, 72 h; series mostly up to 28.7 µM
Procedure, shortened: as §1

[12] = tested on: CP247; assay: as above; conditions: P. falciparum in erythrocytes, SYBR Green DNA, 72 h; series mostly up to 28.7 µM
Procedure, shortened: as §1

[13] = tested on: CP260; assay: as above; conditions: P. falciparum in erythrocytes, SYBR Green DNA, 72 h; series mostly up to 28.7 µM
Procedure, shortened: as §1

[14] = tested on: CP286; assay: as above; conditions: P. falciparum in erythrocytes, SYBR Green DNA, 72 h; series mostly up to 28.7 µM
Procedure, shortened: as §1

[15] = tested on: DIV14; assay: as above; conditions: P. falciparum in erythrocytes, SYBR Green DNA, 72 h; series mostly up to 28.7 µM
Procedure, shortened: as §1

[16] = tested on: Dd2; assay: as above; conditions: P. falciparum in erythrocytes, SYBR Green DNA, 72 h; series mostly up to 28.7 µM
Procedure, shortened: as §1

[17] = tested on: ICS; assay: as above; conditions: P. falciparum in erythrocytes, SYBR Green DNA, 72 h; series mostly up to 28.7 µM
Procedure, shortened: as §1

[18] = tested on: N140; assay: as above; conditions: P. falciparum in erythrocytes, SYBR Green DNA, 72 h; series mostly up to 28.7 µM
Procedure, shortened: as §1

[19] = tested on: PC49; assay: as above; conditions: P. falciparum in erythrocytes, SYBR Green DNA, 72 h; series mostly up to 28.7 µM
Procedure, shortened: as §1

[20] = tested on: TAB165; assay: as above; conditions: P. falciparum in erythrocytes, SYBR Green DNA, 72 h; series mostly up to 28.7 µM
Procedure, shortened: as §1

| SMILES | Potency [1] | outcome [2] | Potency [3] | Potency [4] | outcome [5] | Potency [6] | Potency [7] | Potency [8] | Potency [9] | Potency [10] | Potency [11] | Potency [12] | Potency [13] | Potency [14] | Potency [15] | Potency [16] | Potency [17] | Potency [18] | Potency [19] | Potency [20] |
| --- | --- | --- | --- | --- | --- | --- | --- | --- | --- | --- | --- | --- | --- | --- | --- | --- | --- | --- | --- | --- |
| O=C(O)[C@@H](O)[C@@H](O)[C@H](O)C(=O)CO | inactive | inactive | inactive | inactive | inactive | inactive | inactive | inactive | inactive | inactive | inactive | inactive | inactive | inactive | inactive | inactive | inactive | inactive | inactive | inactive |
| CC(C)(C)c1ccc(CN2CCN([C@H](c3ccccc3)c3ccc(Cl)cc3)CC2)cc1 | inactive | inactive | inactive | inactive | inactive | 6.31 µM (active) | 3.55 µM (active) | 8.91 µM (active) | – | – | – | – | 7.08 µM (active) | 4.47 µM (active) | 15.1 µM (active) | 8.91 µM (active) | 2.51 µM (active) | 7.08 µM (active) | – | 7.94 µM (active) |
| Cc1onc(-c2c(F)cccc2Cl)c1C(=O)N[C@@H]1C(=O)N2[C@H]1SC(C)(C)[C@H]2C(=O)O | inactive | inactive | inactive | inactive | inactive | inactive | inactive | inactive | inactive | inactive | inactive | inactive | inactive | inactive | inactive | inactive | inactive | inactive | inactive | inactive |
| CC1(C)S[C@@H]2[C@H](NC(=O)Cc3ccccc3)C(=O)N2[C@@H]1C(=O)O | inactive | inactive | inactive | inactive | inactive | inactive | inactive | inactive | inactive | inactive | inactive | inactive | inactive | inactive | inactive | inactive | inactive | inactive | inactive | inactive |
| C[C@H](CCC(=O)O)[C@H]1CC[C@@H]2[C@H]3[C@@H](C[C@@H](O)[C@]21C)[C@]1(C)CC[C@H](O)C[C@@H]1C[C@@H]3O | inactive | inactive | inactive | inactive | inactive | inactive | inactive | inactive | inactive | inactive | inactive | inactive | inactive | inactive | inactive | inactive | inactive | inactive | inactive | inactive |
